From PubChem BioAssay (EPA / NIEHS) come the findings set out here.

The structures appear in SMILES notation. The source made the active and inactive calls. The calls were made as follows: active = hit-call score of the fitted dose curve at least 0.9, where 1 is the maximum; inactive = score below 0.9.

Test [1] has as its target Bile acid receptor (Homo sapiens) (UniProt Q96RI1). In words: ATG_IR1_CIS: Attagene CIS-FACTORIAL HepG2 Assay for human Nuclear Receptor Subfamily 1 Group H Member 4 (NR1H4), IR1 submotif (AID 2282946). As to conditions: IR1 reporter transcription, actives raise or lower the signal. In short, it runs like this:
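HepG2 cells transiently transfected with multiplexed cis-element reporter units read endogenous transcription factor activity. After 24 h compound exposure, reporter mRNA was quantified by RT-PCR, fluorescent labelling, HpaI digestion and capillary electrophoresis; bidirectional fitting versus DMSO baseline.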

A short description of test [2]: ATG_GRE_CIS: Attagene CIS-FACTORIAL HepG2 Assay for human Glucocorticoid Response Elements (GRE) (AID 2282947). As to conditions: HepG2 GRE cis-reporter, Attagene multiplex mRNA; actives raise or lower the signal. An outline of the steps: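 Reporter transcripts read by RT-PCR with capillary electrophoresis fluorescence after a 24 h chemical exposure of HepG2 cells transiently transfected with multiple cis-element reporter units. Gain or loss fitted against DMSO.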

Test [3] can be described thus: ATG_ISRE_CIS: Attagene CIS-FACTORIAL HepG2 Assay for human Interferon Regulatory Factor 1 (IRF1) binding to an Interferon-Stimulated Response Element (ISRE) (AID 2282948). As to conditions: HepG2 ISRE cis-reporter (Attagene), mRNA transcription readout; actives raise or lower the signal. In short, it runs like this: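 Endogenous transcription factor activity read as reporter transcript abundance via RT-PCR and capillary electrophoresis. HepG2 cells transiently transfected, 24 h chemical exposure. Gain or loss fitted against DMSO baseline.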

Test [4] in a line: ATG_M_32_CIS: Attagene CIS-FACTORIAL HepG2 Assay for M32 Transcription Factor (Internal Marker) (AID 2282949).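 Also: background control marker of the multiplexed CIS panel rather than a real target.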 As to conditions: HepG2 Attagene cis-factorial M32 reporter, mRNA; actives raise or lower the signal. In short, it runs like this: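 HepG2 transfectants (cis-regulated reporter transcription units) dosed 24 h. Reporter mRNA by RT-PCR plus CE, analysed as gain or loss relative to DMSO.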

Test [5] is described as follows: ATG_M_06_CIS: Attagene CIS-FACTORIAL HepG2 Assay for M06 Transcription Factor (Internal Marker) (AID 2282950). As to conditions: HepG2 Attagene CIS-FACTORIAL M06 internal marker reporter; actives raise or lower the signal. An outline of the steps:
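Measured 24 h post-dosing in transiently transfected HepG2 cells, this internal-marker endpoint reports reporter mRNA via RT-PCR with fluorescent primer extension and capillary electrophoresis. DMSO served as negative control and baseline for bidirectional fitting.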

Test [6] deals with Hypoxia-inducible factor 1-alpha (Homo sapiens) (UniProt Q16665). As to the kind of experiment: ATG_HIF1a_CIS: Attagene CIS-FACTORIAL HepG2 Assay for human Hypoxia Inducible Factor 1 (HIF1A) (AID 2282951). As to conditions: HepG2 Attagene cis-factorial HIF1a reporter transcription; actives raise or lower the signal. In short, it runs like this:
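Dosed 24 h, transfected HepG2 cells yielded total RNA whose reporter transcripts were RT-PCR-amplified and sized by capillary electrophoresis using fluorescent labelling; DMSO defined baseline, with gain and loss of signal both fitted.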

For test [7], the target named is Hepatocyte nuclear factor 6 (Homo sapiens) (UniProt Q9UBC0). In words: ATG_HNF6_CIS: Attagene CIS-FACTORIAL HepG2 Assay for human Hepatocyte Nuclear Factor 6 (HNF6) (AID 2282952). As to conditions: HepG2 Attagene cis-factorial HNF6 reporter transcription; actives raise or lower the signal. In short, it runs like this:
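First, HepG2 cells were transfected with the multiplexed cis reporter library and dosed with chemical for 24 h. Next, RNA was reverse-transcribed, PCR-amplified and fluorescently labelled. Finally, HpaI-digested fragments were read by capillary electrophoresis.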

Test [8] addresses Heat shock factor protein 1 (Homo sapiens) (UniProt Q00613). In words: ATG_HSE_CIS: Attagene CIS-FACTORIAL HepG2 Assay for human Heat Shock Transcription Factor 1 (HSE) (AID 2282953). As to conditions: HepG2 HSE cis-reporter, Attagene RNA transcription; actives raise or lower the signal. In short, it runs like this: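 Reporter mRNA induction in HepG2 is measured 24 h after dosing, using transiently transfected multiplexed cis-regulated reporter units. Signal comes from capillary electrophoresis of labelled RT-PCR products, with DMSO as negative control.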

Test [9] is described as follows: ATG_MRE_CIS: Attagene CIS-FACTORIAL HepG2 Assay for human Metal Responsive Element (MRE) (AID 2282954). As to conditions: HepG2 MRE cis-reporter transcription, Attagene multiplex; actives raise or lower the signal. In short, it runs like this:
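Endogenous MRE-dependent transcription read as reporter mRNA in transiently transfected human HepG2 cells at 24 h. RNA reverse-transcribed, PCR-amplified, labelled and resolved by capillary electrophoresis; gain or loss relative to DMSO.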

Test [10] is described as follows: ATG_PBREM_CIS: Attagene CIS-FACTORIAL HepG2 Assay for human Phenobarbital-responsive Enhancer Module (PBREM) (AID 2282955). As to conditions: HepG2 PBREM cis-reporter, Attagene multiplexed transcription; actives raise or lower the signal. An outline of the steps: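 Transfected liver-derived HepG2 cells exposed 24 h; PBREM reporter transcript quantified via RT-PCR and capillary electrophoresis, with activity in either direction referenced to DMSO.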

Test [11] can be described thus: ATG_PXRE_CIS: Attagene CIS-FACTORIAL HepG2 Assay for human Pregnane X Receptor Element (PXRE) (AID 2282957). As to conditions: HepG2 Attagene CIS-FACTORIAL PXRE reporter, mRNA; actives raise or lower the signal. An outline of the steps:
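After a 24 h chemical incubation, total RNA from transfected HepG2 cells was reverse-transcribed and reporter cDNA amplified, FAM-labeled, HpaI-digested and sized by capillary electrophoresis. DMSO served as baseline for bidirectional curve fitting.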

A short description of test [12]: ATG_Sox_CIS: Attagene CIS-FACTORIAL HepG2 Assay for human SRY-box transcription factor (SOX) (AID 2282960). As to conditions: HepG2 Attagene cis-factorial SOX reporter, mRNA; actives raise or lower the signal. An outline of the steps:
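Gain- or loss-of-signal endpoint, fitted bidirectionally with DMSO as negative control. Based on reporter mRNA from transfected HepG2 cells harvested 24 h post-treatment and quantified via RT-PCR and capillary electrophoresis.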

Test [13] concerns the target Transcription factor Sp1 (Homo sapiens) (UniProt P08047). As to the kind of experiment: ATG_Sp1_CIS: Attagene CIS-FACTORIAL HepG2 Assay for human Specificity Protein 1 (Sp1) (AID 2282961). As to conditions: HepG2 Sp1 cis-reporter transcription, actives raise or lower the signal. An outline of the steps:
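Endpoint reflects endogenous Sp1 transcriptional activity, not an exogenous fusion protein: HepG2 cells with transfected cis-regulated reporters, 24 h dosing, RT-PCR/capillary electrophoresis mRNA read-out, DMSO-normalised bidirectional fit.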

The nature of test [14]: ATG_SREBP_CIS: Attagene CIS-FACTORIAL HepG2 Assay for human Sterol Regulatory Element Binding (SREBP) (AID 2282962). As to conditions: HepG2 Attagene cis-factorial SREBP reporter, mRNA; actives raise or lower the signal. In short, it runs like this: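 Endogenous SREBP activity read as cis-element-driven reporter transcript in transiently transfected HepG2, 24 h post-dosing; quantified via RT-PCR plus capillary electrophoresis of fluorescent fragments. Gain or loss of signal fitted relative to DMSO baseline.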

Test [15] is described as follows: ATG_TA_CIS: Attagene CIS-FACTORIAL HepG2 Assay for human TA Basal Promoter (AID 2282964). As to conditions: HepG2 Attagene CIS-factorial TA basal promoter reporter; actives raise or lower the signal. An outline of the steps:
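Cis-factorial format in HepG2: reporters report endogenous factors, not chimeric Gal4 fusions. After 24 h treatment, reporter transcripts were measured by RT-PCR-capillary electrophoresis fluorescence, analysed bidirectionally versus DMSO.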

Test [16] in a line: ATG_TCF_b_cat_CIS: Attagene CIS-FACTORIAL HepG2 Assay for human T-Cell-Factor with beta-catenin (TCF/b-cat) (AID 2282965). As to conditions: HepG2 TCF/beta-catenin cis-reporter transcription, actives raise or lower the signal. In short, it runs like this: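 Endogenous TCF/LEF activity read as reporter transcript level via RT-PCR and capillary electrophoresis fluorescence in transfected HepG2, 24 h exposure; gain or loss of signal fitted against DMSO controls.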

Test [17] has as its target Paired box protein Pax-6 (Homo sapiens) (UniProt P26367). In words: ATG_Pax6_CIS: Attagene CIS-FACTORIAL HepG2 Assay for human Paired Box 6 (PAX6) (AID 2282956). As to conditions: HepG2 CIS-FACTORIAL PAX6 reporter transcription, RNA readout; actives raise or lower the signal. In short, it runs like this:
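Read-out is reporter transcript level, measured by RT-PCR with fluorescent primer extension and capillary electrophoresis after 24 h dosing of transfected HepG2 cells. Activity in either direction fitted relative to DMSO control.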

Test [18] can be described thus: ATG_RORE_CIS: Attagene CIS-FACTORIAL HepG2 Assay for human RAR-related Orphan Receptor Element (RORE) (AID 2282959). As to conditions: HepG2 Attagene cis-factorial RORE reporter, mRNA; actives raise or lower the signal. In short, it runs like this:
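Transiently transfected HepG2 reporter cells were treated 24 h. Reporter transcripts were detected by RT-PCR and capillary electrophoresis, with bidirectional fitting against DMSO.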

Test [19] has as its target Signal transducer and activator of transcription 3 (Homo sapiens) (UniProt P40763). As to the kind of experiment: ATG_STAT3_CIS: Attagene CIS-FACTORIAL HepG2 Assay for human Signal Transducer and Activator of Transcription 3 (STAT3) (AID 2282963). As to conditions: HepG2, Attagene cis-factorial STAT3 reporter transcription; actives raise or lower the signal. In short, it runs like this: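 Readout is reporter transcript quantified by RT-PCR and capillary electrophoresis, with 6-FAM primer extension and HpaI digestion. Total RNA is taken 24 h after dosing transiently transfected HepG2 carrying cis-regulated reporter units. Bidirectional fit against DMSO.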

Test [20] in a line: ATG_PPRE_CIS: Attagene CIS-FACTORIAL HepG2 Assay for human Peroxisome Proliferator-activated Response Element (PPRE) (AID 2282958). As to conditions: HepG2 PPRE cis-element reporter, Attagene transcription factor profiling; actives raise or lower the signal. In short, it runs like this:
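Measured endpoint: PPRE-controlled reporter mRNA, detected by RT-PCR and capillary electrophoresis fluorescence, from transiently transfected HepG2 cells 24 h after dosing. Curves fitted in both directions using DMSO baseline.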

Sequence of Paired box protein Pax-6 (Homo sapiens) (P26367 whole entry, looked up): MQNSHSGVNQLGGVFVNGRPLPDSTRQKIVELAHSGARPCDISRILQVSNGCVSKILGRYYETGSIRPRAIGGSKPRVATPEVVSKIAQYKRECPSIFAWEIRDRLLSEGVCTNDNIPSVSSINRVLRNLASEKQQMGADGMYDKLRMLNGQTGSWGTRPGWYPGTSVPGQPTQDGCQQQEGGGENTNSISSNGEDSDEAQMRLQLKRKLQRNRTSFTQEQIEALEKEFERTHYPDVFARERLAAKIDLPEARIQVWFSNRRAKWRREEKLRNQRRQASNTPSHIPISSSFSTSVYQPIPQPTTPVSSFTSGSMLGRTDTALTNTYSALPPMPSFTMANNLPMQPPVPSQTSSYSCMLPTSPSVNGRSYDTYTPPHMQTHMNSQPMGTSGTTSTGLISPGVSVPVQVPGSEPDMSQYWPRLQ
Sequence of Transcription factor Sp1 (Homo sapiens) (P08047 whole entry, looked up, the tested form may be a part): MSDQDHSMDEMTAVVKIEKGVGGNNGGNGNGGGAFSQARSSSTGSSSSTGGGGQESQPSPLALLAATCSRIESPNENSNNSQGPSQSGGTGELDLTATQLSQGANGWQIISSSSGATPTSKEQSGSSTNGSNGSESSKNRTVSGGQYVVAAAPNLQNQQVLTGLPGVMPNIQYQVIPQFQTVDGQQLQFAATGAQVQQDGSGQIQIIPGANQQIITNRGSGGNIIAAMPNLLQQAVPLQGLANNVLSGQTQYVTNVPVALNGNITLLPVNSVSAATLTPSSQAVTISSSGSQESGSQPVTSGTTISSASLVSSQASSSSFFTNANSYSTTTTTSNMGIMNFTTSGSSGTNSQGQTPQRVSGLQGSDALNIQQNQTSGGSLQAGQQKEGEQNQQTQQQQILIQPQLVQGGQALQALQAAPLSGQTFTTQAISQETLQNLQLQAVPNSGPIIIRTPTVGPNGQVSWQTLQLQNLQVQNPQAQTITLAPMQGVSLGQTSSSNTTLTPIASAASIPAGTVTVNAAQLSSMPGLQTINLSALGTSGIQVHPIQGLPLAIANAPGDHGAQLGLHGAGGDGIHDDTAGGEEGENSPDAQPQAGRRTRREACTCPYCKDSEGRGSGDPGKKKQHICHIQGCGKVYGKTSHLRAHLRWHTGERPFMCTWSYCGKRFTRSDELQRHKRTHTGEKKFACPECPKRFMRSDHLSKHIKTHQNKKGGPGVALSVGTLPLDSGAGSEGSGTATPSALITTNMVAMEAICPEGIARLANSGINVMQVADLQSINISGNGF
Sequence of Signal transducer and activator of transcription 3 (Homo sapiens) (P40763 whole entry, looked up): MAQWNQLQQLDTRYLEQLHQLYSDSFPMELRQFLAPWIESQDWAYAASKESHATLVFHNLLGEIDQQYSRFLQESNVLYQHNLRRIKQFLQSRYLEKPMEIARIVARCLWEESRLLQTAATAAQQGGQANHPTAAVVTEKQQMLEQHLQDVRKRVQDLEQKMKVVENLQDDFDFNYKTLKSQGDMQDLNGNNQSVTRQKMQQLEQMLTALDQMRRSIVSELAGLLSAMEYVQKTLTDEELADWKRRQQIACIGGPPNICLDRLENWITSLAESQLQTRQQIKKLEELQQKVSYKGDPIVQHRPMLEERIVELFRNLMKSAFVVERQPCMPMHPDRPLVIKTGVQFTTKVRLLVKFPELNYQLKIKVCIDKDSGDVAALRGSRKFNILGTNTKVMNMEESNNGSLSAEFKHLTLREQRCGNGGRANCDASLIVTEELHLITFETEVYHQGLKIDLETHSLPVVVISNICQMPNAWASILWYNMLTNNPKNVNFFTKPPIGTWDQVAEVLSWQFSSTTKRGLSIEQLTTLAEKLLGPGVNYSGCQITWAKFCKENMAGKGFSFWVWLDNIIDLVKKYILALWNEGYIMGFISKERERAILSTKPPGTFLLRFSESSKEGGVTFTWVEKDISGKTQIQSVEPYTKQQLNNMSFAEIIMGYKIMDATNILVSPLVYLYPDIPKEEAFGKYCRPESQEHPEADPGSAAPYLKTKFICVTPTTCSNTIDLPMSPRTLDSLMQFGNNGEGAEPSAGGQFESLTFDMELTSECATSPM
Sequence of Hypoxia-inducible factor 1-alpha (Homo sapiens) (Q16665 whole entry, looked up): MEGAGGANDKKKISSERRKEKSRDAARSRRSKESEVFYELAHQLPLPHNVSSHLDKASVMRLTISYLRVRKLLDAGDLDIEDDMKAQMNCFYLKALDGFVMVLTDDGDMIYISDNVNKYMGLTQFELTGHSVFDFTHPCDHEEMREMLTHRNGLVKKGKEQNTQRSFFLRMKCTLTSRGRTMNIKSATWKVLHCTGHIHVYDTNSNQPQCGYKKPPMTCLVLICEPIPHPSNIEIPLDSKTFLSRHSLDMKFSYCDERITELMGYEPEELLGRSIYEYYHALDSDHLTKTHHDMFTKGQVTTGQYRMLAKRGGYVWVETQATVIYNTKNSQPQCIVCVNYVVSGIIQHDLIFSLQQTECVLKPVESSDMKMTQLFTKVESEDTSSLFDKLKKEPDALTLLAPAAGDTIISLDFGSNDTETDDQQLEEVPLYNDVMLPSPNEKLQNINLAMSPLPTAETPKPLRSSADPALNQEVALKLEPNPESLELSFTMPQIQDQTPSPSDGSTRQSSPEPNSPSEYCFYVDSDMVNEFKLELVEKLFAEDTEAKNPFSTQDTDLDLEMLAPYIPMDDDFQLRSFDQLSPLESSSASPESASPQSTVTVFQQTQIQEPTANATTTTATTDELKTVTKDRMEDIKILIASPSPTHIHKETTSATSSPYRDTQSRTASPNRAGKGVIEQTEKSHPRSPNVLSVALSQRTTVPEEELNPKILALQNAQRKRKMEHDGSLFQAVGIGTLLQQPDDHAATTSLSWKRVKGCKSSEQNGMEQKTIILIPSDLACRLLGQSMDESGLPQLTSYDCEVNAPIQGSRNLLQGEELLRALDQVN
Sequence of Bile acid receptor (Homo sapiens) (Q96RI1 whole entry, looked up): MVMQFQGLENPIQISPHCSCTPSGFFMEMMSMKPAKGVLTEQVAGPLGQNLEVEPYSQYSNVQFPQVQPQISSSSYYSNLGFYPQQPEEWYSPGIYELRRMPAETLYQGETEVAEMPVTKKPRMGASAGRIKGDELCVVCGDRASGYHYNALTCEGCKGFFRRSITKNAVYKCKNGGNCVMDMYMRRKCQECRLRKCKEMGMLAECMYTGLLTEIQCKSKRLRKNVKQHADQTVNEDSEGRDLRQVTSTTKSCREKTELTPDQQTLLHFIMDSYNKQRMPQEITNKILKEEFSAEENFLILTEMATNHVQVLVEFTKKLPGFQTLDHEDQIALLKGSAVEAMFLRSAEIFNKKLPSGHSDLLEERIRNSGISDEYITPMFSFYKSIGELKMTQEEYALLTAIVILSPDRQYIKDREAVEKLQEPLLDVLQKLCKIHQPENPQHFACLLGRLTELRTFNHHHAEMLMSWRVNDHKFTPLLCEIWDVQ
Sequence of Hepatocyte nuclear factor 6 (Homo sapiens) (Q9UBC0 whole entry, looked up, the tested form may be a part): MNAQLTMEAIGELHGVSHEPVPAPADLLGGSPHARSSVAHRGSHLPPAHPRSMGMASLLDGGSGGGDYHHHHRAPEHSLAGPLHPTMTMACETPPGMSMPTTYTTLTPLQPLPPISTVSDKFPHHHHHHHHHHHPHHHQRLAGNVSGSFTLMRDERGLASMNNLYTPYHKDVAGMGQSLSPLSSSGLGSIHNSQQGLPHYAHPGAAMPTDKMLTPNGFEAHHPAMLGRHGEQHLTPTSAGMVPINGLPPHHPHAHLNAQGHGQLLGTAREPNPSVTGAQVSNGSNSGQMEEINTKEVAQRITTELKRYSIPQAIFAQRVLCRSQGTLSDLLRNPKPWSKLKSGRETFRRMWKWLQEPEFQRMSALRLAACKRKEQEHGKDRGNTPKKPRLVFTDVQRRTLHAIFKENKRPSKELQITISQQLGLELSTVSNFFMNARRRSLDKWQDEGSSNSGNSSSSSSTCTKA
Sequence of Heat shock factor protein 1 (Homo sapiens) (Q00613 whole entry, looked up): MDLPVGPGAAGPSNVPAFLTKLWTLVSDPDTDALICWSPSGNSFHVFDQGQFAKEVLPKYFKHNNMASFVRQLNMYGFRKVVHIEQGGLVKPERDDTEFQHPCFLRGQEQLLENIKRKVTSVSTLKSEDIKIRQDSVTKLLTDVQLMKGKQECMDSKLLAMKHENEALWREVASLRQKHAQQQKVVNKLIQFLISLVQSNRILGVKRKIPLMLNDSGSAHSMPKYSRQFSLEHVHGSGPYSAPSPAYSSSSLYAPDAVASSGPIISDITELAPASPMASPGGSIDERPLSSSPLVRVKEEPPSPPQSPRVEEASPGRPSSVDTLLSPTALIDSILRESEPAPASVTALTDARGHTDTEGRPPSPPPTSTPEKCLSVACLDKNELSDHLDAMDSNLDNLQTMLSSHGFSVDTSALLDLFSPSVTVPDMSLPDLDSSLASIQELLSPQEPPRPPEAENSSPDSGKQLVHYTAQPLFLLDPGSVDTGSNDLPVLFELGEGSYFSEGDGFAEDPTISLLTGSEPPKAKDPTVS

In the case of `CCCCCCCCOC(=O)c1ccc(C(=O)OCCCCCCCC)c(C(=O)OCCCCCCCC)c1`, the compound was classed as inactive in test [1], in [2], in test [3], in test [4], in test [5] and in test [7]. The result in [8], in [9], in [10], in [11], in test [12] and in [13] was inactive. Besides, the compound was called inactive in test [14], in test [15] and in test [16]. For the same compound, in test [6], the AC50 was 23.7 µM (active).

With `N#CC(Br)Br`, the result in [1], in test [2], in test [3], in test [4], in [5] and in [6] was inactive. Besides, the result in test [7], in test [8], in [9], in test [10], in test [17] and in test [11] was inactive. In addition, the call in test [18], in test [12], in [13], in test [14], in [15] and in test [16] was inactive.

On to `CCCCCCCCn1sccc1=O`, for which the call in [1], in test [2], in test [4], in test [6], in test [18] and in test [19] was inactive. Moreover, the outcome in test [15] was inactive. The AC50 in test [3] was 17.6 µM (active); in test [7] it was 21 µM (active); in test [8], 16.7 µM (active); in test [9], 16.7 µM (active); in test [17], 19.1 µM (active); in test [11], 18.5 µM (active). The AC50 in test [12] is 18.4 µM (active); in test [13], 17 µM (active); in test [14], 14.8 µM (active); in test [16], 15.6 µM (active).

Take `COP(=S)(OC)SCN1C(=O)c2ccccc2C1=O`: the compound was classed as inactive in test [1], in [2], in [3], in test [4], in test [5] and in test [6]. Further, the result in test [7], in [8], in [9], in [17], in test [12] and in test [13] was inactive. In addition, the compound was classed as inactive in test [14], in test [15] and in [16]. Also, the AC50 in [11] was 26.8 µM (active).

With `CN(C)c1ccccc1`, the outcome in test [1], in test [2], in test [3], in [4], in test [5] and in [6] was inactive. Besides, the compound was called inactive in [7], in test [8], in [9], in [11], in [12] and in test [13]. Also, the compound was classed as inactive in test [14], in test [19], in test [15] and in [16].

Turning to `Clc1ccccc1Cl`, the call in test [1], in test [2], in [3], in test [4], in test [6] and in test [7] was inactive. In addition, the result in [8], in test [9], in test [10], in [11], in test [20] and in test [18] was inactive. Moreover, the result in test [12], in test [13], in test [14], in [19], in test [15] and in [16] was inactive.

On to `O=C(N[C@H](c1ccccc1)[C@@H]1CN2CCC1CC2)c1c(Cl)ccc(C(F)(F)F)c1Cl`, for which the compound was classed as inactive in test [1], in [2], in [3], in test [4], in [7] and in [8]. Also, the compound was called inactive in [9], in test [10], in test [17], in test [20], in test [18] and in test [12]. Moreover, the result in test [13], in test [19], in test [15] and in test [16] was inactive. In addition, the figures for the AC50 in [6], in test [11] and in [14] were 0.207 µM (active), 0.458 µM (active) and 5.4 µM (active), respectively.

The term AC50 denotes the concentration at which the activity in the assay is half-maximal.
